High-throughput results from PubChem.
In the library only some 1.5% were active in any assay of this set; here they are far more common.
TrxR1 substrate: is turned over as a substrate by rat TrxR1. O89049. purified TrxR1 substrate turnover, NADPH consumption readout. Potency, µM (titrated, usually from 114 µM). actives 0.01% (n = 390,000). AID 588456; further: nearly all actives have a fitted effect of over 50% in size
Target sequence (O89049 whole entry, looked up): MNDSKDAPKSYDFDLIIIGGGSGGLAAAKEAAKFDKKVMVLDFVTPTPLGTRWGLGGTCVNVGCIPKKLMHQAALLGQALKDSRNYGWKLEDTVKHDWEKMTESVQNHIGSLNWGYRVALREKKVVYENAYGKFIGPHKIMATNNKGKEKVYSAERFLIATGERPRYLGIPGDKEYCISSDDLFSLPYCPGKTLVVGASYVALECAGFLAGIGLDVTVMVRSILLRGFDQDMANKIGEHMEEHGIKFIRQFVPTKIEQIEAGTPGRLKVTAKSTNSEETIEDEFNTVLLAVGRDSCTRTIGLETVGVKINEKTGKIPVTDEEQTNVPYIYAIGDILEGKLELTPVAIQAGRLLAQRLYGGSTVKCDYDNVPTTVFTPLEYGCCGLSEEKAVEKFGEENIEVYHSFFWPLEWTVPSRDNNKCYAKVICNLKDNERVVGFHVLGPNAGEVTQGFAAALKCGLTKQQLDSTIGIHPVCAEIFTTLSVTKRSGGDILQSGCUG
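Rat TrxR1, dispensed at 90 nM, was prereduced with 400 uM NADPH (final) for 5 min at ~22 deg C, then incubated with compound 15 min before 400 uM selenite. A first-read NADPH fluorescence drop versus no-compound background flagged substrates.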
Eya2 inh: Eya2 (human) phosphatase inhibition; recombinant Eya2, OMFP fluorescence dephosphorylation (OMFP is methylfluorescein phosphate); Potency, µM (doses to about 76.9 µM), usual class: inhibitors; actives 0.006% (n = 330,000); AID 488837
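Eya2 protein (added as 0.2 uM solution) was preincubated with compound for 10 min at ambient temperature in 50 mM HEPES pH 7.5, 50 mM NaCl, 5 uM MgCl2, 0.05% BSA, 1 mM DTT. OMFP (added at 50 uM) then reacted 10 min; fluorescence read at 485/525 nm.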
TrxR1 inh: blocks rat thioredoxin reductase 1 | O89049 | Potency, µM (series often up to 114 µM), actives largely listed as inhibitors | recombinant rTrxR1, NADPH fluorescence consumption, selenite substrate | AID 588453 | actives 1% (n = 390,000); further: nearly all actives have a fitted effect of over 65% in size
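Rat TrxR1 (90 nM in the dispensed reagent) was pre-reduced with 400 uM NADPH for 5 min at room temperature, then incubated with compound for 15 min. After 400 uM selenite was added, NADPH fluorescence (Ex 340/Em 450 nm) was followed for 8 min.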
mIDH1 inhibitor: blocks human mutant IDH1 R132H enzyme; IDH1-R132H enzyme, NADPH consumption, diaphorase/resazurin fluorescence; actives 0.093% (n = 390,000); Potency, µM (titrated, usually from 76.6 µM), usual class: inhibitors; O75874; further: nearly all actives have a fitted effect of over 65% in size
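IDH1-R132H (0.5 ug/mL) preincubated 30 min with compound, then NADPH (0.016 mM) and alpha-KG (2 mM) added; 80 min at RT, pH 7.5. Remaining NADPH coupled via diaphorase/resazurin to fluorescence (540/590 nm); concentration-response curves normalized to no-enzyme control.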
FBPA coupling cs: counter-screen for Giardia aldolase inhibitors: coupling enzyme system; coupling enzyme system counterscreen, AmpLite Red fluorescence; activity change, negative = inhibition, % at 58.2 µM, hits read low; actives 0.67% (n = 290,000); in the data active means activity change below about -30%
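Counterscreen lacking aldolase: glyceraldehyde-3-phosphate coupling-enzyme reagent preincubated 10 min at RT with compound (at 57.5 uM final), then substrate/coupling system with AmpLite Red added; fluorescence read at 525/598 nm after 20 min RT.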
A number is an active result; ! = not confirmed by another sample; [ ] = remark or other dose. Unless noted, the call rests on the fitted dose curve; in most records, active means well fitted curve in the direction sought with a large enough effect; inconclusive means small, poorly fitted or top-dose-only effect, or another doubt; inactive means no such curve, though single readings can be large; an effect the other way counts as inactive or inconclusive.

How did CC(C)(C)OC(=O)NCCCCC1=CC2=CC(=O)C(C)(OC(=O)CCc3ccccc3)C(=O)C2=CO1 (centres undefined) do in these assays?
FBPA coupling cs: inactive

How did O=C1CN(C(=O)COC(=O)c2ccc(N3CCCCCC3)c([N+](=O)[O-])c2)c2ccccc2N1 do in these assays?
TrxR1 substrate: inactive; Eya2 inh: inactive; TrxR1 inh: inactive; mIDH1 inhibitor: inactive; FBPA coupling cs: inactive

Results for COc1ccc(NS(=O)(=O)c2cccc(C(=O)N/N=C(\C)c3ccncc3)c2)cc1 ?
TrxR1 substrate: inactive; Eya2 inh: inactive; TrxR1 inh: inactive; mIDH1 inhibitor: inactive; FBPA coupling cs: inactive

How did NC(=O)COc1ccccc1C(=O)Nc1ccccc1 do in these assays?
TrxR1 substrate: inactive; TrxR1 inh: inactive

Results for CN/C=C1\C(=O)C(C)(C)Oc2ccc3ccc(=O)oc3c21 ?
TrxR1 substrate: inactive; Eya2 inh: inactive; TrxR1 inh: inactive; mIDH1 inhibitor: inactive; FBPA coupling cs: inactive

What do the screens show for `O=C(Nc1cc([N+](=O)[O-])ccc1O)c1ccc2c(c1)C(=O)N(Cc1ccco1)C2=O`?
TrxR1 substrate: inactive; Eya2 inh: inactive; TrxR1 inh: 79µM; mIDH1 inhibitor: inactive

What do the screens show for `COc1cccc(CCc2nnc(CCC(=O)NCCc3cccc(C)n3)o2)c1`?
TrxR1 substrate: inactive; Eya2 inh: inactive; TrxR1 inh: inactive; mIDH1 inhibitor: inactive; FBPA coupling cs: inactive

How did O=C(c1cc(-c2ccco2)nn1-c1cccc(Cl)c1)N1CCCCC1 do in these assays?
TrxR1 substrate: inactive; Eya2 inh: inactive; TrxR1 inh: 14µM; mIDH1 inhibitor: inactive; FBPA coupling cs: inactive

What do the screens show for `C/C=C\C=C/C(=O)Nc1cccc(C2=NOC3(C2)C[C@H](C(N)=O)N(C(=O)Cc2ccc([N+](=O)[O-])cc2)C3)c1` (some centres undefined)?
TrxR1 substrate: inactive; Eya2 inh: inactive; TrxR1 inh: 7.94µM; mIDH1 inhibitor: inactive; FBPA coupling cs: inactive

How did C=C(CC[C@]12OC(C(=O)O)C(O)(C(=O)O)C(C(=O)O)(O1)C(OC(=O)/C=C/[C@@H](C)C[C@@H](C)CC)C2O)[C@@H](OC(C)=O)[C@H](C)Cc1ccccc1 (some centres undefined) do in these assays?
TrxR1 substrate: inactive; TrxR1 inh: inactive

What do the screens show for `O=C(Nc1cc(S(=O)(=O)N2CCOCC2)ccc1O)c1ccc2c(c1)S(=O)(=O)c1ccccc1C2=O`?
TrxR1 substrate: inactive; Eya2 inh: inactive; TrxR1 inh: inactive; mIDH1 inhibitor: inactive; FBPA coupling cs: inactive

How did Cc1ccc(CNC(=O)c2cn(C3CCCCC3)c(=O)c3c2c2ccccc2n3C)o1 do in these assays?
TrxR1 substrate: inactive; Eya2 inh: inactive; TrxR1 inh: 4µM; mIDH1 inhibitor: inactive; FBPA coupling cs: inactive

How did CCCCCCCCCCCCCCCCOC(=O)N1CCN(/[N+]([O-])=N/Oc2ccc([N+](=O)[O-])cc2[N+](C)=O)CC1 do in these assays?
TrxR1 substrate: inactive[0.457 µM]; TrxR1 inh: inactive

Results for O=C(O)c1cc(/C=C/C(=O)c2cc(F)ccc2O)c2c(c1)COCO2 ?
TrxR1 substrate: inactive; Eya2 inh: inactive; TrxR1 inh: 44.7µM; mIDH1 inhibitor: inactive; FBPA coupling cs: inactive

Results for COc1ccc(NC(=S)NC(=O)c2ccc3c(c2)OCCO3)cc1 ?
TrxR1 substrate: inactive; Eya2 inh: inactive; TrxR1 inh: 3.5µM; mIDH1 inhibitor: inactive

What do the screens show for `CCOC(=O)C1CCN(Cc2ccc(O)c3ncccc23)CC1`?
TrxR1 substrate: inactive; Eya2 inh: inactive; TrxR1 inh: 7.1µM; mIDH1 inhibitor: inactive; FBPA coupling cs: inactive

Results for CC1(OC(=O)C2CCCC2)C(=O)C=C2C=C(c3ccsc3)N(C(CO)CO)C=C2C1=O (centres undefined) ?
TrxR1 substrate: inactive; Eya2 inh: inactive; TrxR1 inh: inactive; mIDH1 inhibitor: inactive; FBPA coupling cs: -31!

How did O=C1CCC[C@@H]2[C@@H](Cc3ccccc3)[C@@H](Nc3ccccc3)C[C@@H]3CCN1[C@@H]32 do in these assays?
TrxR1 substrate: inactive; TrxR1 inh: inactive

Results for C(=Nc1cnc2ccccc2c1)c1ccnc2ccccc12 ?
TrxR1 substrate: inactive; TrxR1 inh: inactive

How did CCc1c(C(=O)NCCc2ccc(N3CCCCC3)cc2)[nH]c2ccc(Cl)cc12 do in these assays?
TrxR1 substrate: inactive; Eya2 inh: inactive; TrxR1 inh: inactive

Results for CCn1c(SC(C)C(=O)Nc2ccc(C)cc2)nnc1-c1ccccc1 (centres undefined) ?
TrxR1 substrate: inactive; TrxR1 inh: inactive

How did O=C1/C(=C/c2cccnc2)Oc2cc(OS(=O)(=O)c3ccc(F)cc3)ccc21 do in these assays?
TrxR1 substrate: inactive; Eya2 inh: inactive; TrxR1 inh: inactive; mIDH1 inhibitor: inconclusive; FBPA coupling cs: inactive

Results for O=C(CCC(=O)N1CCN(c2ccccc2F)CC1)c1ccc(F)cc1 ?
TrxR1 substrate: inactive; Eya2 inh: inactive; TrxR1 inh: inactive; mIDH1 inhibitor: inactive; FBPA coupling cs: inactive

What do the screens show for `CN(C)c1nc(C=C(C#N)C#N)c(Cl)n1-c1ccc(F)cc1`?
TrxR1 substrate: inactive; Eya2 inh: inactive; TrxR1 inh: 4.5µM; mIDH1 inhibitor: inactive; FBPA coupling cs: inactive

What do the screens show for `COC(=O)CCC(=O)OC1(C)C(=O)C=C2C=C(C3CC3)N(CCc3c[nH]c4ccccc34)C=C2C1=O` (centres undefined)?
TrxR1 substrate: inactive; Eya2 inh: inactive; TrxR1 inh: inactive; mIDH1 inhibitor: inactive; FBPA coupling cs: -40!

What do the screens show for `CN1CCN/C1=C(/C(Cl)=C(Cl)Cl)[N+](=O)[O-]`?
TrxR1 substrate: inactive; Eya2 inh: inactive; TrxR1 inh: 3.16µM; mIDH1 inhibitor: inactive; FBPA coupling cs: inactive

Results for C=C1NN(Cc2ccc(OC)cc2)C(=O)N1c1ccccc1 ?
TrxR1 substrate: inactive; TrxR1 inh: inactive

Results for O=C(CCl)Nc1ccccc1Sc1ccc(Cl)cc1 ?
TrxR1 substrate: inactive; Eya2 inh: inactive; TrxR1 inh: 8.91µM; mIDH1 inhibitor: inactive; FBPA coupling cs: inactive

What do the screens show for `CSCC[C@H](NC(=O)[C@H](Cc1ccccc1)NC(=O)[C@H](Cc1cnc[nH]1)NC(=O)CNC(=O)[C@@H](NC(=O)[C@H](C)NC(=O)[C@H](Cc1c[nH]c2ccccc12)NC(=O)[C@H](CCC(N)=O)NC(=O)[C@@H]1CCCN1C(=O)[C@@H](NC(=O)[C@@H]1CCC(=O)N1)C(C)C)C(C)C)C(N)=O`?
FBPA coupling cs: inactive

What do the screens show for `C/C=C/C=C/C(=O)N1CC2(CC(c3cccc(NC(=O)CCCCC)c3)=NO2)C[C@H]1C(N)=O` (some centres undefined)?
TrxR1 substrate: inactive; Eya2 inh: inactive; TrxR1 inh: 28.2µM; mIDH1 inhibitor: inactive; FBPA coupling cs: inactive

How did CC(C)C[C@@H](C)C(=O)N(Cc1ccccc1)c1ccccc1 do in these assays?
TrxR1 substrate: inactive; Eya2 inh: inactive; TrxR1 inh: inactive; mIDH1 inhibitor: inactive

How did COc1cc(NC(=O)CN(c2cc(C)cc(C)c2)S(=O)(=O)c2c(C)[nH]c(=O)[nH]c2=O)cc(OC)c1 do in these assays?
TrxR1 substrate: inactive; Eya2 inh: inactive; TrxR1 inh: inactive; mIDH1 inhibitor: inactive

How did CN(C(=O)c1ccno1)c1nnc(-c2ccccn2)s1 do in these assays?
TrxR1 substrate: inactive; Eya2 inh: inactive; TrxR1 inh: 20µM; mIDH1 inhibitor: inactive; FBPA coupling cs: inactive

Results for COc1cc([N+](=O)[O-])cc(/C=N/NC(=O)C(C)Nc2cccc3ccccc23)c1O (centres undefined) ?
TrxR1 substrate: inactive; Eya2 inh: inactive; TrxR1 inh: inactive; mIDH1 inhibitor: inactive; FBPA coupling cs: inactive

Results for CCOC(=O)Cc1csc(NC(=O)NC2(C(F)(F)F)Oc3ccc(Cl)cc3O2)n1 (centres undefined) ?
TrxR1 substrate: inactive; Eya2 inh: inactive; TrxR1 inh: 8.9µM; mIDH1 inhibitor: inactive; FBPA coupling cs: inactive
